# Screens: PubChem BioAssay, National Center for Advancing Translational Sciences (NCATS)
# A selection: hits, their analogues and other compounds. The true share with any hit is near 7.3%.
# ELG1 genotoxic = inducers of genotoxicity in HEK293T ELG1-luciferase cells | hit rate 1.3% among 330,000 | Potency, µM (doses to about 46 µM), actives largely listed as activators | AID 504466 | HEK293T ELG1-luciferase reporter, luminescence, 16 h; note: nearly all actives have a fitted effect of over 60% in size
#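 Quantitative HTS format in 1536-well plates. HEK293T ELG1-luciferase reporter cells receive test compound and are incubated 16 hr at 37 °C, 5% CO2; ONE-Glo added, 30 min room temperature, then luminescence read.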
# p53 reactivator = re-activators of mutant p53 | H1299 p53-A138V BP100-luciferase reporter, luminescence, 24 h | Potency, µM (highest dose often 92.2 µM), actives largely listed as activators | hit rate 0.063% among 320,000 | AID 504706; note: nearly all actives have a fitted effect of over 45% in size
#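 H1299 (p53-null), stable ts p53-A138V + BP100-Luc; 1000 cells/well, Opti-MEM/10% FBS; cpd 4 pt, 1:5; 24 h, 37 deg C, 5% CO2; detection reagent 10 min RT; luminescence.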
# Rab9 promoter act = Rab9 promoter activation; Potency, µM (series often up to 9.22 µM), usual class: activators; Huh7 Rab9 promoter-luciferase reporter, luminescence, 24 h; hit rate 2.8% among 320,000; note: nearly all actives have a fitted effect of over 60% in size
#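 Stable Rab9-luc Huh7, 1500 cells/well, 2 h settle; cmpd in DMSO, 24 h, 37 °C/5% CO2; luciferase reagent 10 min RT; luminescence.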
# FLuc modulator = firefly luciferase modulation, counter-screen for miR-21 project | P08659 | purified FLuc, Km substrates, luminescence inhibition | Potency, µM (series often up to 57.5 µM), most hits filed as inhibitors | hit rate 6.9% among 360,000 | AID 588342; note: nearly all actives have a fitted effect of over 55% in size
# Target sequence (P08659 whole entry, looked up): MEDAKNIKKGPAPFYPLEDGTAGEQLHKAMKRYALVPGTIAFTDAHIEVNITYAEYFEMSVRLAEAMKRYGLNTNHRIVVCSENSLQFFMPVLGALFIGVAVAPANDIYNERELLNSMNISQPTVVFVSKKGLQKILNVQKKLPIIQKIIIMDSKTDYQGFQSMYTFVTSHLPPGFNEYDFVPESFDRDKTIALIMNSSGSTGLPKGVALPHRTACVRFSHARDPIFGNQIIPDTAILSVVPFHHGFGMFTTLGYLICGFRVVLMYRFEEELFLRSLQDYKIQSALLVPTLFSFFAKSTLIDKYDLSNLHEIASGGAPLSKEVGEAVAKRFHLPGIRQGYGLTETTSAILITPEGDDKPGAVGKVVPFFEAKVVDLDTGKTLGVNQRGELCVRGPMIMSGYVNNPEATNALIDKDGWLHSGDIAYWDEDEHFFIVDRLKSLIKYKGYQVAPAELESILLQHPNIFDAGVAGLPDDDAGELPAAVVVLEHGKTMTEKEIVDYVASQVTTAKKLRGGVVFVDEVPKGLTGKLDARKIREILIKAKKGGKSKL
#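 Biochemical qHTS of compounds, final roughly 60 µM downward over six points, against 10 nM purified firefly luciferase using Km concentrations of substrates (10 uM D-luciferin, 10 uM ATP) in Tris acetate pH 7.5 buffer; luminescence output.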
# NPC1 prom act = NPC1 promoter activation; Huh7 NPC1 promoter luciferase reporter, 24 h; Potency, µM (top dose mostly 9.22 µM), hits mostly activators; hit rate 2.4% among 320,000; AID 485313; note: nearly all actives have a fitted effect of over 60% in size
#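 Stably transfected Huh7 (NPC1 promoter→luciferase), 1500 cells/well in Opti-MEM + 10% FBS, 2 h settle, then compound 24 h at 37 °C. Luminescence after 10 min with Amplite reagent.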
# SMN2 splice up = enhancers of SMN2 splice variant expression; HEK293 SMN2-luciferase splicing reporter, luminescence, 30-36 h; Potency, µM (highest dose often 46.1 µM), hits mostly activators; hit rate 2.8% among 210,000; note: nearly all actives have a fitted effect of over 55% in size
#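 qHTS luciferase splicing reporter: luminescence rises when SMN2 exon 7 is included in transfected HEK293 cells. Compound exposure lasted 30-36 h at 37C, with 4.5 mM final sodium butyrate as control, followed by a ONE-Glo read.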
# A number is an active result; - = inactive; ? = inconclusive; . = no result given; [ ] = dose if it differs, or a comment. Calls come from the whole dose curve; as a rule, active = well fitted curve in the direction sought with a large enough effect; inconclusive = small, poorly fitted or top-dose-only effect, or another doubt; inactive = no such curve, though single readings can be large; an effect the other way counts as inactive or inconclusive.
SMILES,ELG1 genotoxic,p53 reactivator,Rab9 promoter act,FLuc modulator,NPC1 prom act,SMN2 splice up
Cc1ccc(-c2nnc(-c3cccnc3)o2)cc1,20.6µM,?,?,12µM,2.82µM,.
O=C(Nc1ccccc1-c1nnc(SCc2ccccc2)o1)c1ccccc1,-,-,-,-,-,-
O=C(COC(=O)c1ccc(O)cc1O)c1ccc2c(c1)OCO2,-,-,-,8.5µM,?,.
Nc1ncnc2c1ncn2[C@H]1O[C@@H](CO)[C@@H](O)[C@H]1N,.,.,.,.,.,-[9.22 µM]
O=C(Nc1cccnc1)Nc1ccc(Cl)cc1Cl,-,-,-,?,-,-
CC(C)c1nn2c(=O)cc(COC(=O)c3ccc(NC(=O)c4ccccc4Cl)cc3)nc2s1,.,.,.,-,.,.
Cc1noc(-c2ccc(N3CCC(C)CC3)c([N+](=O)[O-])c2)n1,.,.,.,8.5µM,.,.
O=C(Nc1ccc(Nc2ccccc2)cc1)c1ccc(Br)o1,-,31.6µM,?,19µM,-,-
Cc1ccc(CNC(=O)c2cccc(-n3cnc4cccnc43)c2)cc1,.,.,.,-,.,.
N/C(=N\OC(=O)c1ccc(Cl)c(Cl)c1)c1ccccn1,?,-,4.5µM,0.76µM,3.2µM,14µM
CC(C)C(=O)NC(=S)Nc1sc2c(c1C(N)=O)CCCC2,?,-,?,9.53µM,?,?
O=C(CSc1nnc(-c2ccc(Cl)cc2)o1)N1CCc2ccccc21,.,.,.,-,.,-
Cc1ccc(S(=O)(=O)Oc2ccc(N=Nc3ccc(-c4ccc(N=Nc5c(O)ccc6cc(S(=O)(=O)O)cc(S(=O)(=O)O)c56)c(C)c4)cc3C)cc2)cc1,.,.,.,.,.,-
CN1C(=O)S/C(=C/c2cccnc2)C1=O,-,?,-,-,-,-
COc1ccc(CNC(=O)COC(=O)c2n[nH]c3ccccc23)cc1,-,-,-,-,-,-
Cc1cccc(NC(=O)c2c(NC(=O)C(F)(F)F)sc3c2CCCCC3)c1,.,.,.,13µM,.,-
CCOc1ccccc1Nc1ccc2cc(S(=O)(=O)N3CCCCC3)ccc2n1,.,.,.,-,.,.
c1ccc(-c2noc(-c3ccc4ccccc4c3)n2)nc1,?,-,-,0.0675µM,-,0.501µM
Cc1nc2cccnc2n1C1CCN(C(=O)Nc2ccccc2C(F)(F)F)CC1,.,.,.,-,.,.
COC(=O)c1c(C)n(-c2ccc(OC)cc2)c2ccc(O)cc12,-,-,-,-,-,4.5µM
CC(C)CO[C@H](c1ccc2c(c1)OCO2)[C@H](C)Br,.,.,.,.,.,-[9.22 µM]
O=C(NCC(c1cccs1)S(=O)(=O)c1cccs1)c1ccccc1 (stereo unspecified),.,.,.,-,.,.
CCOc1ccc(OCc2ccc(C(=O)NC(C)C)o2)cc1,-,-,-,-,?,.
COC(=O)c1ccc(COc2ccccc2/C=N/NC(=O)c2cccnc2)cc1,-,-,-,21µM,-,-
Cc1cccc(/C(N)=N/OC(=O)c2ccoc2C)c1,?,?,1.3µM,3.8µM,1.1µM,.
SMILES,ELG1 genotoxic,p53 reactivator,Rab9 promoter act,FLuc modulator,NPC1 prom act,SMN2 splice up
Cc1cccc(/C=N/NC(=O)c2ccc(F)cc2)n1,-,-,-,12µM,-,.
N#C/C(=C\c1ccc(Cl)cc1)c1nc2ncccc2[nH]1,-,-,-,3µM,-,-
O=C(CSc1nnc(-c2ccccc2Cl)o1)N1CCCCC1,4.6µM,-,?,15µM,?,16µM
CCc1ccccc1NC(=O)Cn1c(=O)ccc2cc(S(=O)(=O)N3CCC(C)CC3)ccc21,.,.,.,-,.,.
Cc1ccc(C(CC(=O)Nc2cc(C)cc(C)c2)N2Cc3ccccc3C2=O)cc1 (stereo unspecified),.,.,.,-,.,.
COc1cc(NC(C)=O)ccc1NC(=O)c1cc2ccccc2o1,?,.,?,-,?,.
CCCn1c(/N=C/c2c[nH]c3ccccc23)nc2ccccc21,-,-,-,2.69µM,-,-
Cc1ccc(C(=O)Oc2ccc3ccc(=O)oc3c2)cc1,-,.,-,2.4µM,-,.
CS(=O)(=O)NCc1ccc(C(=O)NCCOc2ccccc2)cc1,?,?,3.5µM,19µM,4µM,11µM
COc1ccc(NC(=O)CCc2c(C)nn(-c3ccc(N4CCCCC4)nn3)c2C)cc1Cl,.,.,.,2.1µM,.,.
COC(=O)c1ccc(C(NC(=O)OCc2ccccc2)/C(=C/[C@@H](C)C(=O)NCc2ccc(S(C)(=O)=O)cc2)c2cccnc2)cc1 (stereo partly specified),.,.,.,.,.,-
O=C1/C(=C\Nc2ccc(Cl)cc2)CCN1c1ncccn1,?,-,0.891µM,4.78µM,2µM,20µM
CCc1nc(SC)ncc1C(=O)N1CCN(c2cc(C)ccc2C)CC1,.,.,.,-,.,.
Cc1ccc(-c2nc(-c3ccncc3)no2)cc1,3.66µM,?,1µM,1.69µM,0.891µM,.
CCOc1ccc(-c2nc(-c3ccncc3)no2)cc1OCC,-,?,-,-,-,-
CCOC(=O)N1CCN(C(=O)c2noc3c2COc2ccccc2-3)CC1,?,-,?,13.5µM,?,.
CCC(=O)Nc1ccc(NC(=S)Nc2ccccc2)cc1,-,-,-,-,-,-
COC(=O)c1ccc(NC(=O)CN(c2cccc(C(F)(F)F)c2)S(C)(=O)=O)cc1,.,.,.,-,.,-
O=C1C(=O)c2c(C(=O)c3ccccc3)coc2-c2ccccc21,10µM,?,-,?,-,-
N#Cc1ccc(S(=O)(=O)N2CCC(Oc3cccc(C(F)(F)F)c3)CC2)cc1,.,.,.,-,.,-
O=C(CN1C(=O)C2CCCCC2C1=O)Nc1cc([N+](=O)[O-])ccc1F (stereo unspecified),-,-,-,-,-,.
CCOC(=O)c1sc(-c2cccc(C(F)(F)F)c2)nc1O,-,-,-,-,-,.
CCOc1ccc(-c2nnc(SCC(=O)N3CCCC3)o2)cc1,?,-,?,21µM,?,.
Cn1c(SCC(=O)Nc2cccc(F)c2)nc2c(c1=O)SCC2,-,-,-,-,-,.
O=C(c1ccccc1)c1cc2ccccc2o1,?,?,?,15.1µM,?,-
Cc1cc(NC(=O)CSc2nc(-c3ccc(Cl)cc3)cs2)no1,-,-,-,-,-,-
Cn1c(SCc2ccccc2Cl)nc2ccccc21,5.8µM,?,?,6µM,2.5µM,-
CC(C)CN1C(=O)c2ccc(NC(=O)c3ccccc3F)cc2C1=O,?,-,?,12µM,-,-
O=C(NNC(=O)c1cccc(-n2cnnn2)c1)c1ccccc1,-,-,-,-,-,-
Cc1nc2ccccc2c(=O)n1/N=C/c1ccccc1,-,-,-,?,-,-
